# Values joined by “and” are separate entries in the source; they are usually repeats but may differ in a detail not shown here. Identical values can stand only once. For some of these results: Results with a measured potency or affinity are listed apart. Active and inactive are the calls of the source.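 Rule for the calls, unless noted: active = compounds whose cell count with miR-34 switched on is under 0.7 times the count with it off; inactive = the rest.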
# Columns and labels:
# [1] = differential killing of epithelial or mesenchymal cells, primary screen, imaging, PC-3E GFP, TEM4-18 mCherry, co-culture (AID 1345086;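 active = compounds killing one labelled cell type while sparing the other, by normalised counts and ratio limits, not self-fluorescent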;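 for all read-outs here: cells exposed to compound for 72 h before imaging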;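 for red/green cell ratio (normalised): normalised mesenchymal count divided by normalised epithelial count so high means epithelial killing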); details: imaging cell counts, at 1 µM; for red/green cell ratio (normalised): actives lie on both sides, counts scaled to control wells, 1 = unselective
# [2] = sensitizers of A549 cells to miR-34 induction, primary screen, imaging, A549 dox-inducible miR-34, nuclei and caspase counts (AID 1347080); details: A549 miR-34 inducible, Hoechst nuclei count, 48 h
# [3] = biological target: NAD(+) hydrolase SARM1 (Homo sapiens) (UniProt Q6SZW1); assay: SARM1 TIR NADase inhibitors, cell lysate, NAD-Glo luminescence (AID 1508614;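 active = compound whose remaining NAD level is above about 45 nM, limit read from the data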;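 note: higher remaining NAD means stronger inhibition of SARM1 NADase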); details: SAM-TIR HEK293T lysate NADase, at 1 µM, stronger effect = higher value
# NAD(+) hydrolase SARM1 (Homo sapiens), sequence (Q6SZW1 whole entry, looked up): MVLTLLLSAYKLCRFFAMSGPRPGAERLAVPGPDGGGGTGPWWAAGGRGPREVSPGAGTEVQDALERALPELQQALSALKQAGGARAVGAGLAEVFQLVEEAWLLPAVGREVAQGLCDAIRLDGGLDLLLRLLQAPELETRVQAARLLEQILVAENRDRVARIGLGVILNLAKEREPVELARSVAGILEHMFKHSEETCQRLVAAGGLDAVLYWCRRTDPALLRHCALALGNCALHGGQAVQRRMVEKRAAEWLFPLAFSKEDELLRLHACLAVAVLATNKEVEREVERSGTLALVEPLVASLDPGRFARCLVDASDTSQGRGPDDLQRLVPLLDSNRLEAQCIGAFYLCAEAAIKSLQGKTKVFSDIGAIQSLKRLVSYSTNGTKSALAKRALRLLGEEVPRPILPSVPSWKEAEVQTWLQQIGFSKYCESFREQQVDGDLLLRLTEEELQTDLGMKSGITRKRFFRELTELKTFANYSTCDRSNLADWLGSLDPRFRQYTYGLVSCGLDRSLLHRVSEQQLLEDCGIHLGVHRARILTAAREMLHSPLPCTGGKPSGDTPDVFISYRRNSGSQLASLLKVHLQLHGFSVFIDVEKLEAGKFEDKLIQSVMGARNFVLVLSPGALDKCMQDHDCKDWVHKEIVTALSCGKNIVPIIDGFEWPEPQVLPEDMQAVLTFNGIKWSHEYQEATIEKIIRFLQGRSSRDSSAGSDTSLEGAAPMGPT
# [4] = survival rescue of mitochondrial mutant cells in low glucose, primary screen, MELAS cybrids, Rieske KO mouse fibroblasts, CellTiter-Glo (AID 1508586;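 active = mean z-score across replicates of 1.96 or higher in either the MELAS or the Rieske mutant cell line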;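 note: z relative to plate mean and SD of compound and empty wells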)
# [5] = viability rescue of complex I mutant cybrids, primary screen, cell-based, galactose medium, ATP luminescence (AID 1645843;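 active = z-score of at least 1.8 in each of two replicates, scored against plate mean and spread of sample wells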;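 note: positive z means more ATP and so rescue of galactose-driven cybrid death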); details: complex I mutant cybrid cells, 72 h, stronger effect = higher value
# [6] = hESC survival regulators, cell-based (AID 493140; call rule not given here;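 note: cells exposed to compounds for four days before counting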); details: human embryonic stem cell survival screen; stronger effect = higher value
# [7] = liver-stage malaria parasite growth inhibition, primary screen, cell-based, HepG2, luciferase luminescence, HepG2 viability (AID 624349; in the data active = parasite load remaining mostly below about 12%, no sharp cut-off; inactive = mostly above about 10%;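 note: 100% = mean of DMSO negative control wells on the same plate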); details: P. berghei liver stage in HepG2, luciferase luminescence, concentration not given here; parasite load remaining: stronger effect = lower value; viability: measured here: HepG2 viability without parasites
# [8] = polyglutamine-triggered caspase-3 activation inhibitors, cell-based (AID 1583); details: polyglutamine-induced caspase-3 activation, cell assay; stronger effect = higher value;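 tested at 10 µM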
# [9] = suppressors of polyQ aggregation in yeast, 75Q-TubU reporter (AID 1593); details: Yeast 75Q polyglutamine aggregation reporter
# [10] = rescue of polyQ-huntingtin neuronal dysfunction in worms, whole organism, C. elegans mechanosensory neurons, N-terminal huntingtin (AID 1599); details: touch response, stronger effect = higher value
# [11] = inhibitors of mitochondrial cytochrome c release, biochemical, purified mitochondria (AID 1603); details: stronger effect = lower value;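 note: mouse liver mitochondria challenged with calcium chloride; signal normalized to the plate average as 100%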
# [12] = inhibitors of polyQ protein aggregation (AID 1604); details: polyglutamine-induced protein aggregation inhibition assay; stronger effect = higher value; tested at 2.5 µM
# [13] = enhancers of glutamate uptake in motor neurons, MN-1 cell line (AID 1612); details: MN-1 motor neuron cells, stronger effect = higher value;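 note: tested at 1 µM final; 0% = mean of DMSO vehicle wells on each plate; positive means more glutamate uptake than control and negative means less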
# [14] = reducers of polyQ inclusions in PC12 cells, cell-based, NGF-treated PC12, GFPQ80 (AID 1614); details: PC12 NGF-treated GFP-polyQ80 inclusion reduction;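 note: lower means fewer inclusions and 0 means no inclusions at all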
# [15] = suppressors of polyglutamine aggregation in yeast, 75Q-TubH (AID 1616); details: S. cerevisiae 75Q-TubH polyglutamine aggregation suppression; stronger effect = higher value
# [16] = biological target: Mitogen-activated protein kinase 7 (Homo sapiens) (UniProt Q13164); assay: ERK5 transactivation activators in reporter cells, primary screen, cell-based, HTS (AID 1508626;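 active = luciferase signal above three times the same-plate solvent-only control wells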;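 note: luciferase driven by Gal4-ERK5 fusion binding five Gal4 sites before minimal TATA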); details: HeLa Gal4-ERK5 transactivation, 18 h, at 5 µM, stronger effect = higher value
# Mitogen-activated protein kinase 7 (Homo sapiens), sequence (Q13164 whole entry, looked up, the tested form may be a part): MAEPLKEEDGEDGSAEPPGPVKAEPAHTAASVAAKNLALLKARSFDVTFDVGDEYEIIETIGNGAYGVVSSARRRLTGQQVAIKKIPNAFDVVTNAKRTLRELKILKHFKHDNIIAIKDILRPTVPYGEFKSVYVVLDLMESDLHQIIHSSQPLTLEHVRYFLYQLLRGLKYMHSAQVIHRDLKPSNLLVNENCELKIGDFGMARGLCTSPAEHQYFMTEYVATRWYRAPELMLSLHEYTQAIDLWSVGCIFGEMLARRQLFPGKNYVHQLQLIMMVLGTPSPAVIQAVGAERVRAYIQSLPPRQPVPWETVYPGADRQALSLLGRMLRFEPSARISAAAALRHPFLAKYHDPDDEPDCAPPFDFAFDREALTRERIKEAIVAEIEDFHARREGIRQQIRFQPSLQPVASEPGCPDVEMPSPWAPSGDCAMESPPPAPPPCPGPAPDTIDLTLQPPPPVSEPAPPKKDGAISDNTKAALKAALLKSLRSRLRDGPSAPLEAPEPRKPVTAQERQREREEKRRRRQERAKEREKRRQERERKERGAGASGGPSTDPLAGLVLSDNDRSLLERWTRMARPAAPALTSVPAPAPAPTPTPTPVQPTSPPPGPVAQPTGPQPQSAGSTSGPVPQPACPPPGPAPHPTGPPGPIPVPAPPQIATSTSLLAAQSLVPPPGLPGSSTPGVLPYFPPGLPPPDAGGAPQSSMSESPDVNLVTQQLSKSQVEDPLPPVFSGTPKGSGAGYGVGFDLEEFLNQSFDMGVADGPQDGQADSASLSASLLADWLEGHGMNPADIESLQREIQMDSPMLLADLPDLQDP
# [17] = measured here: epithelial PC-3E GFP cell survival
# [18] = measured here: mesenchymal TEM4-18 mCherry cell survival
# [19] = stronger effect = lower value, cell number ratio, induced over uninduced
# [20] = measured here: relative caspase fold change +Dox/-Dox
# [21] = measured here: total cells with miR-34 induction, stronger effect = lower value
# [22] = measured here: total cells without miR-34 induction
# [23] = MELAS cybrid survival, CellTiter-Glo 48 h, stronger effect = higher value
# [24] = Rieske KO mouse fibroblast survival, CellTiter-Glo 72 h
smiles,measurement,setting,value
CC(=O)Oc1cccc(C)c1,red/green cell ratio (normalised),[1],1.03 (inactive)
same,normalised cell number,[1]; [17],0.86
same,normalised cell number,[1]; [18],0.89
same,fold change,[2]; [19],0.912 (inactive)
same,fold change,[2]; [20],1.13
same,cell count,[2]; [21],8300
same,cell count,[2]; [22],9090
same,remaining NAD,[3],10 nM (inactive)
CCN(CC)CCOCCOC(=O)C(CC)(CC)c1ccccc1,red/green cell ratio (normalised),[1],1.07 (inactive)
same,normalised cell number,[1]; [17],0.85
same,normalised cell number,[1]; [18],0.9
same,fold change,[2]; [19],0.879 (inactive) and 0.86 (inactive)
same,fold change,[2]; [20],0.849 and 0.967
same,cell count,[2]; [21],7300 and 7460
same,cell count,[2]; [22],8310 and 8670
same,z-score,[4]; [23],-0.986 (inactive)
same,z-score,[4]; [24],-0.272
same,remaining NAD,[3],10 nM (inactive)
same,z-score,[5],-0.65 (inactive)
CC(=O)C1C(=O)C=C(C)OC1=O (stereo unspecified),red/green cell ratio (normalised),[1],1.08 (inactive)
same,normalised cell number,[1]; [17],0.99
same,normalised cell number,[1]; [18],1.07
same,fold change,[2]; [19],0.96 (inactive)
same,fold change,[2]; [20],0.723
same,cell count,[2]; [21],9120
same,cell count,[2]; [22],9500
same,remaining NAD,[3],10 nM (inactive)
O=C1C2CC3CC1CC(O)(C3)C2,red/green cell ratio (normalised),[1],0.85 (inactive)
same,normalised cell number,[1]; [17],1.16
same,normalised cell number,[1]; [18],0.99
same,fold change,[2]; [19],0.951 (inactive)
same,fold change,[2]; [20],0.928
same,cell count,[2]; [21],9100
same,cell count,[2]; [22],9570
same,remaining NAD,[3],10 nM (inactive)
CC1(C)OC(=O)C(OCC2CC2)=C1c1ccc(S(C)(=O)=O)cc1,red/green cell ratio (normalised),[1],1.08 (inactive)
same,normalised cell number,[1]; [17],1.02
same,normalised cell number,[1]; [18],1.1
same,fold change,[2]; [19],0.945 (inactive)
same,fold change,[2]; [20],0.86
same,cell count,[2]; [21],8900
same,cell count,[2]; [22],9420
same,remaining NAD,[3],10 nM (inactive)
C[C@H](N[C@@H](CCc1ccccc1)C(=O)O)C(=O)N1Cc2ccccc2C[C@H]1C(=O)O,red/green cell ratio (normalised),[1],0.82 (inactive)
same,normalised cell number,[1]; [17],1.1
same,normalised cell number,[1]; [18],0.91
same,fold change,[2]; [19],0.868 (inactive)
same,fold change,[2]; [20],0.983
same,cell count,[2]; [21],8350
same,cell count,[2]; [22],9630
same,remaining NAD,[3],10 nM (inactive)
Cc1c(C)c2c(c(C)c1O)CCC(C)(C(=O)O)O2 (stereo unspecified),survival,[6],0.667 (inactive)
same,parasite load remaining,[7],201% (inactive) and 66.3% (inactive)
same,viability,[7],117% and 76.7%
same,red/green cell ratio (normalised),[1],0.84 (inactive)
same,normalised cell number,[1]; [17],1.17
same,normalised cell number,[1]; [18],0.98
same,fold change,[2]; [19],0.854 (inactive)
same,fold change,[2]; [20],1.44
same,cell count,[2]; [21],8370
same,cell count,[2]; [22],9800
same,z-score,[4]; [23],-0.259 (inactive)
same,z-score,[4]; [24],-0.0183
CC(C)[C@H](N)C(=O)OCC(CO)OCn1cnc2c(=O)[nH]c(N)nc21 (stereo partly specified),red/green cell ratio (normalised),[1],0.79 (inactive)
same,normalised cell number,[1]; [17],1.28
same,normalised cell number,[1]; [18],1.01
same,fold change,[2]; [19],0.935 (inactive)
same,fold change,[2]; [20],0.843
same,cell count,[2]; [21],8710
same,cell count,[2]; [22],9320
same,remaining NAD,[3],10 nM (inactive)
Oc1ccc2ccccc2c1,red/green cell ratio (normalised),[1],0.96 (inactive)
same,normalised cell number,[1]; [17],0.82
same,normalised cell number,[1]; [18],0.79
same,fold change,[2]; [19],0.874 (inactive)
same,fold change,[2]; [20],1.01
same,cell count,[2]; [21],7170
same,cell count,[2]; [22],8200
same,remaining NAD,[3],10 nM (inactive)
CC(=O)Nc1ccc(OC(C)=O)cc1,red/green cell ratio (normalised),[1],0.87 (inactive)
same,normalised cell number,[1]; [17],1.25
same,normalised cell number,[1]; [18],1.09
same,fold change,[2]; [19],0.883 (inactive)
same,fold change,[2]; [20],1.21
same,cell count,[2]; [21],8510
same,cell count,[2]; [22],9640
same,remaining NAD,[3],10 nM (inactive)
CCCCCCCCCCCCCCCC(=O)OCC(O)[C@H]1OC(=O)C(O)=C1O (stereo partly specified),parasite load remaining,[7],30.5% (inactive)
same,viability,[7],230%
same,red/green cell ratio (normalised),[1],1.11 (inactive)
same,normalised cell number,[1]; [17],1.1
same,normalised cell number,[1]; [18],1.22
same,fold change,[2]; [19],1.02 (inactive) and 0.87 (inactive)
same,fold change,[2]; [20],0.52 and 0.622
same,cell count,[2]; [21],7640 and 11300
same,cell count,[2]; [22],7530 and 13000
same,z-score,[4]; [23],-0.179 (inactive)
same,z-score,[4]; [24],-0.164
CC(CCc1ccc(O)cc1)NCC(O)c1ccc(O)cc1 (stereo unspecified),parasite load remaining,[7],46.7% (inactive)
same,viability,[7],106%
same,red/green cell ratio (normalised),[1],0.98 (inactive)
same,normalised cell number,[1]; [17],0.86
same,normalised cell number,[1]; [18],0.84
same,fold change,[2]; [19],0.934 (inactive) and 0.886 (inactive)
same,fold change,[2]; [20],0.997 and 0.914
same,cell count,[2]; [21],8460 and 9910
same,cell count,[2]; [22],9050 and 11200
same,z-score,[4]; [23],0.268 (inactive)
same,z-score,[4]; [24],0.193
same,remaining NAD,[3],10 nM (inactive)
same,z-score,[5],0.065 (inactive)
O=C(Nc1ccccc1)c1ccccc1O,parasite load remaining,[7],67.6% (inactive)
same,viability,[7],101%
same,red/green cell ratio (normalised),[1],1 (inactive)
same,normalised cell number,[1]; [17],1.39
same,normalised cell number,[1]; [18],1.39
same,fold change,[2]; [19],0.912 (inactive) and 0.877 (inactive)
same,fold change,[2]; [20],0.72 and 3.66
same,cell count,[2]; [21],7720 and 10000
same,cell count,[2]; [22],8460 and 11400
same,z-score,[4]; [23],-0.183 (inactive)
same,z-score,[4]; [24],-0.206
same,remaining NAD,[3],10 nM (inactive)
CCC[C@@H]1C[C@@H](C(=O)N[C@@H](C2O[C@H](SC)[C@H](O)[C@@H](O)[C@H]2O)[C@H](C)Cl)N(C)C1 (stereo partly specified),survival,[6],18.7 (inactive)
same,parasite load remaining,[7],39.2% (inactive) and 98.8% (inactive) and 83.4% (inactive)
same,viability,[7],46.1% and 89% and 92.6%
same,red/green cell ratio (normalised),[1],1.26 (inactive)
same,normalised cell number,[1]; [17],1.17
same,normalised cell number,[1]; [18],1.47
same,fold change,[2]; [19],0.895 (inactive) and 0.881 (inactive)
same,fold change,[2]; [20],1.74 and 1.41
same,cell count,[2]; [21],9010 and 10700
same,cell count,[2]; [22],10100 and 12200
same,z-score,[4]; [23],0.619 (inactive)
same,z-score,[4]; [24],-0.624
O=C1c2ccccc2C(=O)C1c1ccc(Cl)cc1,red/green cell ratio (normalised),[1],0.87 (inactive)
same,normalised cell number,[1]; [17],1.18
same,normalised cell number,[1]; [18],1.03
same,fold change,[2]; [19],0.921 (inactive)
same,fold change,[2]; [20],1.21
same,cell count,[2]; [21],7610
same,cell count,[2]; [22],8270
same,remaining NAD,[3],10 nM (inactive)
CC1(O)CCOC(=O)C1 (stereo unspecified),parasite load remaining,[7],86.9% (inactive)
same,viability,[7],107%
same,red/green cell ratio (normalised),[1],1.07 (inactive)
same,normalised cell number,[1]; [17],0.95
same,normalised cell number,[1]; [18],1.02
same,fold change,[2]; [19],0.969 (inactive)
same,fold change,[2]; [20],0.886
same,cell count,[2]; [21],8270
same,cell count,[2]; [22],8540
same,z-score,[4]; [23],-0.827 (inactive)
same,z-score,[4]; [24],-0.633
Cc1nccnc1N1CCCCC1,red/green cell ratio (normalised),[1],1.12 (inactive)
same,normalised cell number,[1]; [17],0.93
same,normalised cell number,[1]; [18],1.04
same,fold change,[2]; [19],0.964 (inactive)
same,fold change,[2]; [20],0.767
same,cell count,[2]; [21],9440
same,cell count,[2]; [22],9790
same,remaining NAD,[3],10 nM (inactive)
CC(C)[C@@H]1CC[C@@H](C)C[C@H]1O,inhibition,[8],18.8%
same,score,[9],1.2
same,rescue above control,[10],5.72
same,cytochrome c release ratio,[11],0.66
same,inhibition of aggregation,[12],80.3%
same,glutamate uptake change,[13],2.2%
same,inclusion score,[14],1
same,aggregation suppression score,[15],1.36
same,parasite load remaining,[7],176% (inactive) and 64.4% (inactive)
same,viability,[7],87.7% and 95.6%
same,red/green cell ratio (normalised),[1],0.86 (inactive)
same,normalised cell number,[1]; [17],0.91
same,normalised cell number,[1]; [18],0.79
same,fold change,[2]; [19],0.95 (inactive)
same,fold change,[2]; [20],2.52
same,cell count,[2]; [21],12500
same,cell count,[2]; [22],13100
same,remaining NAD,[3],10 nM (inactive)
same,luciferase signal,[16],44 AU (inactive)

# — PubChem BioAssay
